HCV inh = HCV inhibition; Huh7.5.1 HCVcc-Cre infection, luciferase reporter, 44 h; Potency, µM (highest dose often 41.8 µM), usual class: inhibitors; 3.4% of 340,000 active; active means well fitted inhibition curve with a large enough effect; inconclusive means small, poorly fitted or top-dose-only effect, or another doubt; inactive means no such curve, though single readings can be large or run the other way
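A cell-based infection assay in which seeded cells (1,000 per well) receive test compound after 4 h, are inoculated with HCVcc-Cre at approximately 0.5 moi, and are incubated 44 h before luminescence detection.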
VACV Venus inh = vaccinia inhibition (Venus reporter); AID 720580; Vaccinia virus Venus reporter expression, fluorescence; 0.46% of 330,000 active; Potency, µM (titrated, usually from 36.5 µM), usual class: inhibitors; calls by dose curve; tested in A549 cells; further: nearly all actives have a fitted effect of over 30% in size
Vaccinia mCherry = inhibitors of vaccinia virus infection (mCherry reporter signal) | Vaccinia virus mCherry reporter infection, fluorescence | Potency, µM (series often up to 36.5 µM), hits mostly inhibitors | 0.63% of 310,000 active | AID 720579; calls by dose curve; tested in A549 cells; further: nearly all actives have a fitted effect of over 35% in size
Hits are given with their value; . = inactive; ? = inconclusive; / = not tested or not shown. Most compounds without a hit are left out; they make up all but 3.3% or so of the library.

SMILES	HCV inh	VACV Venus inh	Vaccinia mCherry
COc1cc(Cl)ccc1NC(=S)N(CCCN1CCOCC1)Cc1cn(C)c2ccccc12	?	.	?
CN(C)c1ccc(C=O)cc1	/	.	.
FCCCOc1ccc(-c2ccnc(-c3ccccc3)n2)cc1	?	.	/
COc1cc2c(NC3CCN(C)CC3)nc(N3CCCN(C)CC3)nc2cc1OCCCCCCN(C)C	/	7.08µM	5.01µM
COc1ccc(CN2C[C@H]3CCCN3c3cc(Br)ccc3S2(=O)=O)cc1	?	.	?
Cc1ccc(CN(Cc2cc3cc(C)ccc3[nH]c2=O)Cc2nnnn2Cc2ccccc2)cc1	/	.	.
CCOC(=O)c1[nH]c2ccccc2c1NC(=O)c1ccc(OC)c(OC)c1	/	.	.
CC(=O)c1c(C)[nH]c(C(=O)OCC(=O)NCc2ccc(Cl)cc2)c1C	11µM	/	/
CCOC(=O)c1c(C)[nH]c(C(=O)OCC(=O)Nc2ccc(Cl)cn2)c1C	.	.	.
Nc1nc(SCC(=O)Nc2ccc([N+](=O)[O-])cc2)[nH]c(=O)c1NC(=O)c1ccc(Br)cc1	.	/	/
Cc1cc(C(=O)CSc2n[nH]c(N)n2)c(C)n1-c1ccccc1	11µM	/	/
CCOC(=O)C1CCCN(C(=O)c2cnn(-c3nccc(-c4cc(C)sc4C)n3)c2C)C1 (stereo not drawn)	/	.	.
COC(=O)c1cc2c(-c3ccccc3)c(C)c3ccccn3c-2c1C(=O)OC	?	.	/
Cc1cc(C)nc(/N=C(\N)Nc2ccc(OCCC(C)C)cc2)n1	10µM	?	?
CC1CCc2c(sc3nnn(Cc4ccc(F)cc4)c(=O)c23)C1 (stereo not drawn)	/	.	.
CCN(CC(=O)Nc1cc(Cl)ccc1C)C(=O)CCS(=O)(=O)c1ccc(Cl)cc1	?	?	11µM
COC(=O)c1ccccc1NC(=O)CSc1cc(-c2ccccc2)nc(C)n1	/	.	.
COc1ccc(N2CCN(c3csc4ccccc4c3=O)CC2)cc1	/	.	.
CN(C)c1cc(Nc2ccc(O)cc2)c([N+](=O)[O-])c2nonc12	.	.	.
CCOc1ccc(CCN2C(=S)N([C@@H](CC(C)C)CN3CCCC3CN3C(=S)NC[C@@H]3CC(C)C)C[C@@H]2Cc2ccccc2)cc1 (stereo partly drawn)	5.62µM	.	.
Cc1nc(NC(=O)/C=C/c2ccco2)sc1C	.	.	?
CCc1ccc(OCc2ccc(C(=O)NCc3ccccn3)o2)cc1	.	.	/
Cc1cc(C(=O)COC(=O)c2ccc(N)c([N+](=O)[O-])c2)c(C)n1-c1ccc2c(c1)OCO2	2µM	/	/
COc1ccccc1NS(=O)(=O)c1ccc2oc(SCc3ccc(F)cc3)nc2c1	35µM	.	.
Cc1cccc(CN2CCN(C3CN(Cc4ccc(F)cc4)S(=O)(=O)C3)CC2)c1 (stereo not drawn)	/	.	.
SMILES	HCV inh	VACV Venus inh	Vaccinia mCherry
CCn1c(-c2ccccc2Cl)nn(CC(=O)NCCc2ccccc2)c1=S	.	.	.
COc1ccc(-c2csc(Nc3ncccc3C)n2)cc1OC	2.2µM	.	/
CN(Cc1nccn1C)C(=O)C1CCC(=O)N(Cc2cccc(C(F)(F)F)c2)C1 (stereo not drawn)	.	.	.
O=C1C=C(N2CC2)c2ccccc2C1=O	/	.	?
Cn1nc(C(F)(F)F)c(C(=O)Nc2ccc(F)cc2F)c1Cl	.	.	.
CCC(=O)NCCC1CCc2ccc3c(c21)CCO3 (stereo not drawn)	/	.	.
Cc1cc(C(=O)CSc2nnc(-c3cccs3)o2)c(C)n1-c1ccccc1	8.9µM	/	/
CC(C)C[C@H]1CNC(=S)N1CC1CCCN1C[C@H](CC(C)C)N1C[C@H](Cc2ccc(O)cc2)N(CC2CCCCCC2)C1=S (stereo partly drawn)	.	28.2µM	?
CCN(CC)C(=O)CSc1ncnc2sc(-c3ccccc3)cc12	13µM	/	/
COC(CNC(=O)CCc1c(C)nc2c(-c3ccccc3)c(C)nn2c1C)OC	.	.	.
COc1ccccc1NC(=O)Cn1nc(-c2ccc(C)cc2)c2c(c1=O)CCCC2	/	.	.
C=CCC[C@H](Cc1ccc(F)cc1)C(=O)OC[C@@H](Cc1c[nH]c2ccccc12)NC(=O)[C@@H](CC=C)CC(=O)N[C@@H](CO)Cc1ccccc1	.	?	.
CC(C)(CO)N=C1NS(=O)(=O)c2cc([N+](=O)[O-])ccc21	?	.	.
Cc1c(C#N)c(N)nc2c3c(sc12)NC(=O)CC3c1ccc(Cl)cc1 (stereo not drawn)	22µM	?	?
CCOc1cc(CNCCO)cc(Br)c1OCc1cccs1	5.6µM	?	.
Cc1ccc(NC(=O)CSc2nc3ncccc3[nH]2)cc1F	/	.	.
Cc1ccc(CNC(=O)CN2C(=O)CCc3cc(S(=O)(=O)N4CCCCC4)ccc32)cc1	/	.	.
O=C(c1cnccn1)N(Cc1cccs1)C1(C(=O)NC2CCCCC2)CCCCC1	.	.	.
CCc1c(C)nc2nncn2c1Nc1ccc(Cl)cc1	/	.	.
C[C@@H]1CN(Cc2ccc3c(c2)CN(C(=O)CN2CCOc4ccccc4C2)CCO3)C[C@H](C)O1	/	.	.
CN1[C@@H]2CC[C@H]1CC(OC1c3ccccc3CCc3ccccc31)C2 (stereo partly drawn)	1.3µM	.	.
CCc1cccc(CC)c1NC(=S)NCCc1c(C)[nH]c2ccc(C)cc12	22µM	16µM	10µM
COC(=O)c1ccc(N2CCN(C(=O)C3CC3)CC2)c([N+](=O)[O-])c1	.	.	.
C=C(CC[C@]12OC(C(=O)O)C(O)(C(=O)O)C(C(=O)O)(O1)C(OC(=O)/C=C/[C@@H](C)C[C@@H](C)CC)C2O)[C@@H](OC(C)=O)[C@H](C)Cc1ccccc1 (stereo partly drawn)	/	.	.
CC(C)N1CCc2c(sc(NC(=O)c3ccc(S(=O)(=O)N4CCc5ccccc54)cc3)c2C(N)=O)C1	11µM	.	.
SMILES	HCV inh	VACV Venus inh	Vaccinia mCherry
CCCCCCCCCCN(CCCCCCCCCC)c1ccccc1	/	.	.
Cc1ccc2c(CC(=O)N3CCN(S(=O)(=O)c4cccs4)CC3)coc2c1	.	.	/
Brc1cnc(N2CCCCC2)nc1N1CCOCC1	.	.	.
CCOC(=O)C1=C(COC(=O)/C=C/c2ccc(OC)cc2)NC(=O)NC1C (stereo not drawn)	3.2µM	.	?
O=C(CN1C(=O)c2cccc3cccc(c23)C1=O)N1CCN(Cc2ccc3c(c2)OCO3)CC1	22µM	.	?
CC(C)c1onc(C(=O)Nc2ccc3c(c2)OCO3)c1[N+](=O)[O-]	.	/	/
COc1ccc(NS(=O)(=O)c2cc(NC(=O)Cc3n[nH]c(=O)c4ccccc34)ccc2OC)cc1	?	.	.
Nc1nc(=S)[nH]c(N)c1N	/	.	.
COC(=O)c1c(-c2ccccc2)csc1NC(=O)c1c(-c2ccccc2)noc1C	?	.	6.31µM
CCOC(=O)C1(CCOc2ccccc2)CCN(Cc2ccc(NC(C)=O)cc2)CC1	.	.	.
O=C(N(c1ccccc1)c1ccccc1)N(c1ccccc1)c1ccccc1	.	/	/
COc1ccc(CCNC(=O)CSc2nnc(-c3ccccc3)c3ccccc23)cc1OC	.	.	?
C=CC[n+]1c(/C=C2\C=Cc3cc(C)ccc3N2CC)ccc2ccccc21	2.5µM	/	/
O=S(=O)(c1ccc2c(c1)OCCO2)N1CCN(c2nc(-c3cccs3)nc3ccccc23)CC1	/	.	.
CN=c1scc(-c2ccco2)n1/N=C/c1ccc(O)c(O)c1	2.51µM	.	.
COc1ncnc2sc(-c3ccccc3)cc12	?	.	.
O=C1/C(=C/c2ccco2)SC(=S)N1C1CCS(=O)(=O)C1 (stereo not drawn)	.	.	.
COc1ccc(/C=N/NC(=O)c2ccc(Br)cc2)c(OC)c1	.	.	.
COc1ccc(C(=O)Nc2ccc(OC)c(OC)c2)cc1	.	/	/
COc1ccc2c(c1)[C@H]1[C@H](CO2)[C@H](c2ccccc2)[C@]2(C)C(=O)N(Cc3ccc(C)cc3)CC(=O)N12	10µM	?	.
